Experimental findings from PubChem BioAssay are described below.

Where “and” joins values, the source holds several entries; their conditions need not be identical. Equal values may be shown once. Calls of active or inactive are those of the source.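 How the source made its calls, unless noted: active means compounds whose cell count with miR-34 switched on is under 0.7 times the count with it off; inactive means the rest.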

The nature of experiment [1]: viability loss with induced miR-34 in A549 – imaging, A549 dox-inducible miR-34, nuclei and caspase counts, primary screen (AID 1347080). Further: test concentration not given here. The conditions noted are these: A549 miR-34 inducible, Hoechst nuclei count, 48 h.
A short description of experiment [2]: MELAS cybrid and Rieske KO viability enhancers – cell-based, MELAS cybrids, Rieske KO mouse fibroblasts, CellTiter-Glo, primary screen (AID 1508586;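 active means mean z-score across replicates of 1.96 or higher in either the MELAS or the Rieske mutant cell line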;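 further: test concentration not given here; z relative to plate mean and SD of compound and empty wells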). The conditions noted are these: low glucose.
Experiment [3] is described as follows: galactose survival enhancers in mitochondrial complex I cybrids – cell-based, galactose medium, ATP luminescence, primary screen (AID 1645843;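 active means z-score of at least 1.8 in each of two replicates, scored against plate mean and spread of sample wells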;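 further: positive z means more ATP and so rescue of galactose-driven cybrid death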). The conditions noted are these: complex I mutant cybrid cells, 72 h, stronger effect = higher value.
Where [4] appears, read: stronger effect = lower value, cell number ratio, induced over uninduced.
The mark [5] stands for this setting: measured here: relative caspase fold change +Dox/-Dox.
Setting [6] is: measured here: total cells with miR-34 induction, stronger effect = lower value.
The mark [7] stands for this setting: measured here: total cells without miR-34 induction.
[8] abbreviates: MELAS cybrid survival, CellTiter-Glo 48 h, stronger effect = higher value.
[9] abbreviates: Rieske KO mouse fibroblast survival, CellTiter-Glo 72 h.

Consider `COc1cc(N2CCN(Cc3ccccc3F)C(=O)C2)ncn1`, for which the fold change in experiment [1] (setting [4]) was 0.848 (inactive); in experiment [1] (setting [5]), 1.97. Besides, the cell count is 6780 in experiment [1] (setting [6]) and 7990 in experiment [1] (setting [7]). Further, the values for the z-score in experiment [2] (setting [8]), in experiment [2] (setting [9]) and in experiment [3] were -0.24 (inactive), -0.349 and -0.475 (inactive), respectively.
As for `O=C1CN(c2ncnc3sccc23)CCN1Cc1cccc(F)c1`, the fold change in experiment [1] (setting [4]) was 0.826 (inactive); in experiment [1] (setting [5]), 1.63. For the same compound, the values for the cell count in experiment [1] (setting [6]) and in experiment [1] (setting [7]) were 4730 and 5730, respectively. Also, the z-score in experiment [2] (setting [8]) is -0.104 (inactive); in experiment [2] (setting [9]), 0.0557; in experiment [3], 3.78 (active).
Take `O=C1CN(c2ncnc3nc[nH]c23)CCN1CCc1ccccc1`: the results for the fold change in experiment [1] (setting [4]) and in experiment [1] (setting [5]) were 0.93 (inactive) and 1.88, respectively. Further, the results for the cell count in experiment [1] (setting [6]) and in experiment [1] (setting [7]) were 8450 and 9080, respectively. In addition, the z-score in experiment [2] (setting [8]) is -0.834 (inactive); in experiment [2] (setting [9]) it was -0.816; in experiment [3], -0.58 (inactive).
On to `CCOC(=O)C(CCc1ccccc1)NC(C)C(=O)N1C(C(=O)O)CC2CCCC21` (stereo not drawn), for which the fold change in experiment [1] (setting [4]) is 0.892 (inactive) and 0.893 (inactive); in experiment [1] (setting [5]) it was 1.7 and 1.12. Also, the cell count was 8500 and 7970 in experiment [1] (setting [6]); 9530 and 8920 in experiment [1] (setting [7]). Moreover, the z-score in experiment [2] (setting [8]) is -0.00441 (inactive); in experiment [2] (setting [9]), 0.321; in experiment [3], 0.52 (inactive).
For `O=C(O)CSc1nc(-c2cccc(Cl)c2)no1`, the values for the fold change in experiment [1] (setting [4]) and in experiment [1] (setting [5]) were 0.912 (inactive) and 0.254, respectively. In addition, the cell count in experiment [1] (setting [6]) is 8810; in experiment [1] (setting [7]) it was 9660. In addition, the z-score in experiment [2] (setting [8]) is 0.659 (inactive); in experiment [2] (setting [9]), -0.279; in experiment [3] it was 0.49 (inactive).
Regarding `Nc1ncccc1OCc1ccccc1`, the figures for the fold change in experiment [1] (setting [4]) and in experiment [1] (setting [5]) were 0.764 (inactive) and 0.403, respectively. For the same compound, the cell count in experiment [1] (setting [6]) came to 7870; in experiment [1] (setting [7]), 10300. Besides, the z-score in experiment [2] (setting [8]) was -0.968 (inactive); in experiment [2] (setting [9]), -0.912; in experiment [3], -0.165 (inactive).
For `CCNc1ncc(-c2cc(C(=O)N(C)CCN(C)C)c3cc(F)ccc3n2)cn1`, the values for the fold change in experiment [1] (setting [4]) and in experiment [1] (setting [5]) were 0.912 (inactive) and 2.18, respectively. Also, the cell count in experiment [1] (setting [6]) was 8760; in experiment [1] (setting [7]), 9610. Also, the z-score in experiment [2] (setting [8]) is -0.0763 (inactive); in experiment [2] (setting [9]) it was -0.44; in experiment [3], -0.56 (inactive).
Turning to `OCCN1CC(O)C(O)C(O)C1CO` (stereo not drawn), the fold change in experiment [1] (setting [4]) is 0.949 (inactive) and 0.938 (inactive); in experiment [1] (setting [5]) it was 1.7 and 0.717. Further, the cell count is 10100 and 10300 in experiment [1] (setting [6]); 10600 and 11000 in experiment [1] (setting [7]). The z-score was -0.386 (inactive) in experiment [2] (setting [8]), 0.318 in experiment [2] (setting [9]) and 0.805 (inactive) in experiment [3].
Take `CC(NC(CCc1ccccc1)C(=O)O)C(=O)N1CCCC1C(=O)O` (stereo not drawn): the fold change in experiment [1] (setting [4]) was 0.974 (inactive) and 0.933 (inactive); in experiment [1] (setting [5]), 2.22 and 0.554. The cell count in experiment [1] (setting [6]) is 9670 and 8080; in experiment [1] (setting [7]), 9920 and 8660. For the same compound, the z-score is 0.277 (inactive) in experiment [2] (setting [8]), 0.0621 in experiment [2] (setting [9]) and 0.69 (inactive) in experiment [3].
`Cc1nc(C)c(-c2ccnc(N)n2)s1`: the results for the fold change in experiment [1] (setting [4]) and in experiment [1] (setting [5]) were 0.869 (inactive) and 0.21, respectively. For the same compound, the cell count in experiment [1] (setting [6]) stood at 8060; in experiment [1] (setting [7]), 9270. Moreover, the z-score in experiment [2] (setting [8]) was 0.483 (inactive); in experiment [2] (setting [9]) it was -0.306; in experiment [3], -0.255 (inactive).
Take `O=C1CN(c2ncnc3sccc23)CCN1C1CCCC1`: the fold change is 0.857 (inactive) in experiment [1] (setting [4]) and 1.28 in experiment [1] (setting [5]). The cell count turned out to be 8070 in experiment [1] (setting [6]) and 9410 in experiment [1] (setting [7]). For the same compound, the values for the z-score in experiment [2] (setting [8]), in experiment [2] (setting [9]) and in experiment [3] were -1.24 (inactive), -0.154 and 1.98 (inactive), respectively.
On to `COc1ccc(OC)c2c1c(C)cc(=O)n2C`, for which the fold change was 0.823 (inactive) in experiment [1] (setting [4]) and 0.693 in experiment [1] (setting [5]). For the same compound, the cell count in experiment [1] (setting [6]) was 8060; in experiment [1] (setting [7]), 9790. Moreover, the z-score in experiment [2] (setting [8]) was -0.469 (inactive); in experiment [2] (setting [9]) it was 0.131; in experiment [3] it was -0.615 (inactive).
In the case of `CCCOc1ccc(CC(=O)O)cc1Cl`, the fold change in experiment [1] (setting [4]) is 0.877 (inactive); in experiment [1] (setting [5]) it was 0.341. Besides, the cell count in experiment [1] (setting [6]) worked out at 8590; in experiment [1] (setting [7]), 9790. Also, the z-score in experiment [2] (setting [8]) was 0.699 (inactive); in experiment [2] (setting [9]), 0.326; in experiment [3] it was 0.735 (inactive).
With `O=C1CCC(CC(=O)N2CCc3[nH]nc(-c4ccc5c(c4)OCO5)c3C2)N1` (stereo not drawn), the figures for the fold change in experiment [1] (setting [4]) and in experiment [1] (setting [5]) were 0.953 (inactive) and 1.24, respectively. Further, the results for the cell count in experiment [1] (setting [6]) and in experiment [1] (setting [7]) were 9140 and 9600, respectively. Further, the z-score was -0.575 (inactive) in experiment [2] (setting [8]), -0.976 in experiment [2] (setting [9]) and -0.52 (inactive) in experiment [3].
As for `CN1CCN(Cc2cccc(-n3cccn3)c2)CC1CCO` (stereo not drawn), the fold change in experiment [1] (setting [4]) is 0.861 (inactive); in experiment [1] (setting [5]), 3.04. Further, the cell count in experiment [1] (setting [6]) is 8640; in experiment [1] (setting [7]), 10000. The figures for the z-score in experiment [2] (setting [8]), in experiment [2] (setting [9]) and in experiment [3] were -0.56 (inactive), -0.308 and -0.58 (inactive), respectively.
Consider `O=C(O)c1ccccc1C(=O)O`, for which the values for the fold change in experiment [1] (setting [4]) and in experiment [1] (setting [5]) were 0.874 (inactive) and 0.755, respectively. Moreover, the cell count in experiment [1] (setting [6]) came to 8620; in experiment [1] (setting [7]), 9850. Also, the results for the z-score in experiment [2] (setting [8]), in experiment [2] (setting [9]) and in experiment [3] were -0.0339 (inactive), -0.338 and 0.455 (inactive), respectively.
In the case of `CCC(C)n1ncn(-c2ccc(N3CCN(c4ccc(OCC5CO[C@](Cn6cncn6)(c6ccc(Cl)cc6Cl)O5)cc4)CC3)cc2)c1=O` (stereo partly drawn), the fold change in experiment [1] (setting [4]) was 0.844 (inactive) and 0.945 (inactive); in experiment [1] (setting [5]) it was 0.375 and 1.03. The cell count in experiment [1] (setting [6]) was 6320 and 8160; in experiment [1] (setting [7]), 7490 and 8630. Besides, the z-score in experiment [2] (setting [8]) is 0.58 (inactive) and -0.288 (inactive); in experiment [2] (setting [9]) it was -0.239 and 0.0468; in experiment [3], -2.34 (inactive).
Regarding `Nc1nc2cc(C(=O)N3CCN(C(=O)c4ccco4)CC3)ccc2s1`, the fold change was 0.879 (inactive) in experiment [1] (setting [4]) and 1.74 in experiment [1] (setting [5]). Further, the cell count in experiment [1] (setting [6]) turned out to be 8870; in experiment [1] (setting [7]), 10100. For the same compound, the z-score in experiment [2] (setting [8]) is -0.277 (inactive); in experiment [2] (setting [9]) it was -0.24; in experiment [3], -0.565 (inactive).
Take `COc1cc(F)ccc1C(=O)N1CCc2[nH]nc(Cc3ccccc3)c2C1`: the fold change is 0.845 (inactive) in experiment [1] (setting [4]) and 1.46 in experiment [1] (setting [5]). Moreover, the cell count stood at 6700 in experiment [1] (setting [6]) and 7930 in experiment [1] (setting [7]). Also, the z-score is 0.33 (inactive) in experiment [2] (setting [8]), 0.986 in experiment [2] (setting [9]) and -0.125 (inactive) in experiment [3].
